An excerpt weighted towards active compounds, which were near 7.3% of everything screened.
ELG1 genotoxic: genotoxicity induction in ELG1-luciferase HEK293T cells | HEK293T ELG1-luciferase reporter, luminescence, 16 h | Potency, µM (titrated, usually from 46 µM), for the others: at the highest dose activity change, positive = activation, most hits filed as activators | 330,000 tested, 1.3% active | AID 504466; further: % of control where 0% means no effect; nearly all actives have a fitted effect of over 60% in size
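After overnight (16 hr) compound treatment at 37 °C, ELG1-luciferase HEK293T cells were lysed with ONE-Glo; luminescence quantified 30 min later at room temperature.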
SMN2 splice up: enhancers of SMN2 splice variant expression. 210,000 tested, 2.8% active. HEK293 SMN2-luciferase splicing reporter, luminescence, 30-36 h. AID 1458. Potency, µM (top dose mostly 46.1 µM), for the others: at the highest dose activity change, positive = activation, hits mostly activators; further: % of control where 0% means no effect; nearly all actives have a fitted effect of over 55% in size
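HEK293 cells carry an SMN2 minigene-luciferase reporter in which exon 7 inclusion puts luciferase in frame. Cells were seeded at 2000 cells/well, attached for 10-12 hours, then exposed to compounds for 30-36 hours at 37C before ONE-Glo luminescence.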
NPC1 prom act: activates the NPC1 promoter | AID 485313 | Huh7 NPC1 promoter luciferase reporter, 24 h | Potency, µM (series often up to 9.22 µM), without a hit: at the highest dose activation, hits mostly activators | 320,000 tested, 2.4% active; further: % of control where 0% means no effect; nearly all actives have a fitted effect of over 60% in size
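Quantitative HTS used a cell-based reporter: Huh7 cells stably bearing the NPC1 promoter upstream of luciferase were treated with compounds for 24 h, and promoter activation was read as luminescence.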
FLuc modulator: firefly luciferase modulation, counter-screen for miR-21 project | AID 588342 | P08659 | purified FLuc, Km substrates, luminescence inhibition | 360,000 tested, 6.9% active | Potency, µM (series often up to 57.5 µM), inactives show at the highest dose activity change, negative = inhibition, hits mostly inhibitors;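 further: plate controls were vehicle for no effect and reference inhibitor for full effect; nearly all actives have a fitted effect of over 55% in size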
Target sequence (P08659 whole entry, looked up): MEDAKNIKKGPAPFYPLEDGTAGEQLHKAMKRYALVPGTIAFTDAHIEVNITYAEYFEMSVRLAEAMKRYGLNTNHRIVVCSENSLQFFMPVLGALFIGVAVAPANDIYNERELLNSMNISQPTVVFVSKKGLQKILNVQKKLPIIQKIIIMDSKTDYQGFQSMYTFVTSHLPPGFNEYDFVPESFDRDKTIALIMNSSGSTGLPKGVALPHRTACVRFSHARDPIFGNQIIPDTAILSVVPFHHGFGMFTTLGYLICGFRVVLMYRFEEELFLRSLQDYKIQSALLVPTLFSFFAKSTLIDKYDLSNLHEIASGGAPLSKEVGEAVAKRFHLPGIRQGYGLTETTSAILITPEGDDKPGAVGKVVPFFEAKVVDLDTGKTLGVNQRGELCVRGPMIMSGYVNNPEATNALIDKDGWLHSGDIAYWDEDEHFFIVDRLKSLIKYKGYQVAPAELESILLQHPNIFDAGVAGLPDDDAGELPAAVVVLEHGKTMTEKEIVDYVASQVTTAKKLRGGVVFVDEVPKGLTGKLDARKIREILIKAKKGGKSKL
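Purified P. pyralis luciferase (10nM final) with 10uM D-luciferin and 10uM ATP (Km levels) in 50mM Tris acetate pH 7.5, 10mM Mg acetate, 0.01% Tween-20, 0.05% BSA; qHTS 6-point titration, ~60 µM downward; luminescence read.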
KinaseGlo FLuc: Kinase-Glo luciferase inhibition (counter-screen); Kinase-Glo luciferase, ATP luminescence, 8 min; Potency, µM (top dose mostly 38.3 µM), inactives show at the highest dose activity change, negative = inhibition, most hits filed as inhibitors; 200,000 tested, 0.28% active; AID 1379; further: on the % scale 0 is the no-effect control and ±100 the full control effect; nearly all actives have a fitted effect of over 60% in size
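Kinase-Glo luciferase light output from ATP and luciferin was measured with 10 uM ATP, within the enzyme's linear range. Buffer: 50 mM imidazole pH 7.2, 50 mM KCl, 7 mM MgCl2, 0.01% Tween 20, 0.05% BSA; luminescence read after 8 min at ambient temperature.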
Rab9 promoter act: activates the Rab9 promoter. Huh7 Rab9 promoter-luciferase reporter, luminescence, 24 h. Potency, µM (highest dose often 9.22 µM), for inactives: at the highest dose activation, negative = inhibition, actives largely listed as activators. 320,000 tested, 2.8% active; further: % of control where 0% means no effect; nearly all actives have a fitted effect of over 60% in size
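Huh7 reporter line, Rab9 promoter upstream of luciferase. Compound exposure 24 h at 37 °C in reduced-serum medium with 10% FBS. Read-out: luminescence.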
Starred values were filed as active, the others as inactive; [ ] = remark or other dose. The call rests on the fitted dose curve; in most records, active means well fitted curve in the direction sought with a large enough effect; inconclusive means small, poorly fitted or top-dose-only effect, or another doubt; inactive means no such curve, though single readings can be large; an effect the other way counts as inactive or inconclusive. Potency means the concentration at half of the fitted maximal effect.

Results for Cc1ccc(C)c(CN2C(=O)CSc3ccc(C(=O)NCc4ccc(F)cc4)cc32)c1 ?
SMN2 splice up: -4.5%; FLuc modulator: -1.0%

Results for COc1ccc(OC)c(NC(=O)Nc2ccc3c(c2)CCC3)c1 ?
ELG1 genotoxic: -4.7%; NPC1 prom act: 2.3%; FLuc modulator: 26.9µM*; Rab9 promoter act: 0.7%

What do the screens show for `COc1ccc(CNC(=O)c2cc3sccc3n2C)cc1`?
SMN2 splice up: -25.7%; FLuc modulator: -16.4%

What do the screens show for `COC(=O)c1cccc(NC(=S)NCc2ccc(F)cc2)c1`?
ELG1 genotoxic: -3.7%; SMN2 splice up: 7.08µM*; NPC1 prom act: 10.1%; FLuc modulator: 3.8%; KinaseGlo FLuc: -2.1%; Rab9 promoter act: -6.0%

How did O=C(Cn1c(=O)n(Cc2nc(-c3ccccc3)no2)c(=O)c2ccccc21)Nc1cccc(C(F)(F)F)c1 do in these assays?
FLuc modulator: -3.2%

What do the screens show for `O=C(COc1ccccc1Cl)Nc1ccc2c(c1)OCCO2`?
ELG1 genotoxic: 4.11µM*; NPC1 prom act: 3.98µM*; FLuc modulator: 4.78µM*; KinaseGlo FLuc: -2.4%; Rab9 promoter act: 1.58µM*

Results for Cc1ccc(NC(=O)Nc2nc3c(s2)CCCCCC3)cc1C ?
FLuc modulator: -0.7%

Results for Cc1ccc(S(=O)(=O)/N=C(/NC(=S)Nc2ccccc2)c2ccccc2)cc1 ?
ELG1 genotoxic: inconclusive; SMN2 splice up: inconclusive; NPC1 prom act: 3.55µM*; FLuc modulator: 4.78µM*; KinaseGlo FLuc: 0.8%; Rab9 promoter act: 2.82µM*

What do the screens show for `Cc1ccc(NC(=O)Nc2nc3ccccc3s2)cc1NC(=O)Nc1nc2ccccc2s1`?
ELG1 genotoxic: -6.1%; NPC1 prom act: 14.8%; FLuc modulator: inconclusive; Rab9 promoter act: 0.5%

Results for CC(C)CCn1c(/C=C/c2ccccc2)nc2ccccc21 ?
SMN2 splice up: inconclusive; FLuc modulator: 4.26µM*

Results for Cn1c(C(=O)Nc2ccccc2)cc2sccc21 ?
ELG1 genotoxic: inconclusive; SMN2 splice up: inconclusive; NPC1 prom act: inconclusive; FLuc modulator: 13.5µM*; KinaseGlo FLuc: -7.6%; Rab9 promoter act: inconclusive

Results for COC(=O)CC1Oc2ccc(C)cc2-n2cc(-c3ccc(C)cc3)nc21 (stereo not drawn) ?
SMN2 splice up: -17.9%; FLuc modulator: -2.0%

What do the screens show for `O=C(Nc1ccc2ncccc2c1)c1ccccc1`?
ELG1 genotoxic: 1.6%; NPC1 prom act: -3.4%; FLuc modulator: -4.6%; Rab9 promoter act: 2.4%

How did C/C(=N\NC(=O)c1n[nH]c2c1CCC2)c1ccco1 do in these assays?
ELG1 genotoxic: inconclusive; NPC1 prom act: inconclusive; FLuc modulator: 2.69µM*; Rab9 promoter act: 0.501µM*

How did CC(C)(C)c1ccc(C(=O)Nc2ccc(CC(=O)O)cc2)o1 do in these assays?
ELG1 genotoxic: -6.9%; SMN2 splice up: -27.6%; NPC1 prom act: -15.4%; FLuc modulator: 4.26µM*; KinaseGlo FLuc: -3.4%; Rab9 promoter act: -19.0%

Results for Cn1c(SCC(=O)c2ccccc2)nnc1-c1ccco1 ?
ELG1 genotoxic: inconclusive; SMN2 splice up: 14.3%; NPC1 prom act: 26.1%; FLuc modulator: 21.3µM*; KinaseGlo FLuc: -4.2%; Rab9 promoter act: inconclusive

Results for COc1ccc(C)c2sc(NC(=O)c3ccc(S(=O)(=O)N(C)C)cc3)nc12 ?
FLuc modulator: -4.1%

How did O=C(OCc1nnc(-c2ccc(Br)cc2)o1)c1ccco1 do in these assays?
ELG1 genotoxic: 1.1%; NPC1 prom act: -2.8%; FLuc modulator: 21.3µM*; Rab9 promoter act: 0.2%

Results for O=C(O)c1ccc(N=Nc2c(O)[nH]c3ccccc23)cc1 ?
ELG1 genotoxic: inconclusive; NPC1 prom act: 0.1µM*; FLuc modulator: 0.426µM*; Rab9 promoter act: inconclusive

Results for COc1ccc(NC(=O)CCn2cnnn2)cc1 ?
FLuc modulator: 1.9%

What do the screens show for `COc1cc(NC(=O)c2cc3sccc3n2C)cc(OC)c1`?
ELG1 genotoxic: 5.8µM*; SMN2 splice up: 12.6µM*; NPC1 prom act: -0.6%; FLuc modulator: 8.49µM*; KinaseGlo FLuc: -3.4%; Rab9 promoter act: 11.9%

What do the screens show for `CCC(=O)N1c2ccc(S(=O)(=O)N3CCC(C)CC3)cc2CC1C` (stereo not drawn)?
SMN2 splice up: -15.7%; FLuc modulator: -2.7%

How did Cc1nn(C(=O)CNC(=O)c2ccccc2)c(C)c1C do in these assays?
ELG1 genotoxic: 7.2%; SMN2 splice up: -0.8%; NPC1 prom act: -0.8%; FLuc modulator: -13.9%; KinaseGlo FLuc: 0.5%; Rab9 promoter act: -10.9%

How did CCOC(=O)c1ccc(NS(=O)(=O)c2ccc3c(c2)CCN3C(=O)CC)cc1 do in these assays?
SMN2 splice up: -30.4%; FLuc modulator: -17.8%

What do the screens show for `CCCCn1c(N)nc2ccccc21`?
ELG1 genotoxic: -7.9%; SMN2 splice up: -9.7%; NPC1 prom act: -1.4%; FLuc modulator: 4.0%; KinaseGlo FLuc: -1.0%; Rab9 promoter act: 2.8%

Results for N#Cc1ccc(-c2cn3c(n2)SCC3)cc1 ?
ELG1 genotoxic: inconclusive; NPC1 prom act: inconclusive; FLuc modulator: 19µM*; Rab9 promoter act: inconclusive

Results for CC(=O)c1cc(NC(=O)c2ccc(C)cc2)c(=O)oc1C ?
ELG1 genotoxic: inconclusive; NPC1 prom act: -1.6%; FLuc modulator: 16.9µM*; KinaseGlo FLuc: inconclusive; Rab9 promoter act: -1.6%

Results for NN(CC(=O)O)CC(=O)O ?
SMN2 splice up: -13.5%[9.22 µM]; KinaseGlo FLuc: -3.4%[7.66 µM]

What do the screens show for `COc1ccc(C(=O)Nc2ccc3c4c(cccc24)CC3)cc1`?
ELG1 genotoxic: 12.3%; SMN2 splice up: 0.1%; NPC1 prom act: inconclusive; FLuc modulator: 15.1µM*; KinaseGlo FLuc: 8.3%; Rab9 promoter act: inconclusive

Results for Cc1nc(N)sc1-c1csc(Nc2ccc(Cl)cn2)n1 ?
ELG1 genotoxic: -0.9%; SMN2 splice up: -46.7%; NPC1 prom act: 16.9%; FLuc modulator: 16.9µM*; KinaseGlo FLuc: -3.6%; Rab9 promoter act: 16.3%

High-throughput results (PubChem)
